The source of these data is PubChem BioAssay.

Results filed as inconclusive are left out. The source made the active and inactive calls. Rule as the data show it, unless noted: active = inhibition above about 30%; inactive = the rest.

Test [1] is described as follows: Her2 expression decrease, cell viability multiplex – SKBR3 breast tumor cells, AlphaScreen, ATP viability, primary screen (AID 461;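 active = Her2 level under about 52% in both replicate screens, with viability over 70% of control, limit read from the data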;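 as to Her2 level: lower value means less Her2 protein in the cells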;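 as to viability: percent of carrier control wells set as 100% viability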). The following applies: SKBR3 Her2 protein level, 18-24 h, measured here: SKBR3 viability, ATP luminescence, at 10 µM.
Test [2] deals with Receptor tyrosine-protein kinase erbB-2 (Homo sapiens) (UniProt P04626). The description is as above. The note with it: 18-24 h, at 10 µM, stronger effect = lower value.
Receptor tyrosine-protein kinase erbB-2 (Homo sapiens), sequence (P04626 whole entry, looked up): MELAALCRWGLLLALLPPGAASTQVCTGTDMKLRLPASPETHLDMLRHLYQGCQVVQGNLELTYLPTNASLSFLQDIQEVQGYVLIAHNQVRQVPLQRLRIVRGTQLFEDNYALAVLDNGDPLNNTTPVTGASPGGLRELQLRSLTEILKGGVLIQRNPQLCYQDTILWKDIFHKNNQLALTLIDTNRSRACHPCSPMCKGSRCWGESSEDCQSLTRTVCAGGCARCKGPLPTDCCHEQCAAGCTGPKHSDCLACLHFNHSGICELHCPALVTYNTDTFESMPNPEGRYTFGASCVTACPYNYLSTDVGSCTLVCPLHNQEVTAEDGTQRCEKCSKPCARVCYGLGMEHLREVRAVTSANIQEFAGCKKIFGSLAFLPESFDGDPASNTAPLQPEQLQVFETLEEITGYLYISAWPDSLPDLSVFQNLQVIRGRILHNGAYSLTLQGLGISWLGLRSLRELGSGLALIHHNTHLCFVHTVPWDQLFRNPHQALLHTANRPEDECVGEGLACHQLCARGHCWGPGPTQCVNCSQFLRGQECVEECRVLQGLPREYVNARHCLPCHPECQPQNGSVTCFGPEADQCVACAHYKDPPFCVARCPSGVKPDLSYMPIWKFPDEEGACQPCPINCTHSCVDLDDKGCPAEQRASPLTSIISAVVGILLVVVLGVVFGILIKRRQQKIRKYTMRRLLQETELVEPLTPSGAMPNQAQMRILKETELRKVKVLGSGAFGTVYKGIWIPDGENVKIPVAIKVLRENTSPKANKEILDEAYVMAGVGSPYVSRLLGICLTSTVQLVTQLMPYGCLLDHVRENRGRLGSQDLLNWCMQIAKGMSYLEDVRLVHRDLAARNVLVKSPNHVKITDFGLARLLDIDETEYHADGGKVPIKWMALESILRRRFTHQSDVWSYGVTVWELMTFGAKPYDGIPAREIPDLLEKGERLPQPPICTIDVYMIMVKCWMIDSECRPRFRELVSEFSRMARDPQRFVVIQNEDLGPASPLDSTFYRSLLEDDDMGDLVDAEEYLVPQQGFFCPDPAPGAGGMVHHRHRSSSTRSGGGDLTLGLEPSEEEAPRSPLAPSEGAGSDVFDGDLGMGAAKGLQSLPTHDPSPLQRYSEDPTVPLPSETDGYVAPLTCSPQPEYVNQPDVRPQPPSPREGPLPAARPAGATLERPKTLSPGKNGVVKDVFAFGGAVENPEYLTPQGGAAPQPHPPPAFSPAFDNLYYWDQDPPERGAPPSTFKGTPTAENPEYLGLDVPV
A short description of test [3]: reduced viability of SK-BR-3 breast cancer cells – cell-based, 24 h, human, pilot screen (AID 572;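 active = viability at or below 10% of carrier control in both of two separate runs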;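 also: compound exposure lasted between 18 and 24 h rather than exactly 24 h; 100% = carrier-treated control wells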). The following applies: SK-BR-3 viability, CellTiter-Glo luminescence, at 10 µM, stronger effect = lower value. Background: Cellular ATP, detected with luciferase, serves as a proxy for viable cell number.
The nature of test [4]: HUVEC growth inhibition – cell-based, human, primary screen (AID 575;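 active = viability at or below 30% in both replicate assays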;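 also: 100% = median of untreated cell wells with 0.1% DMSO on each plate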). The following applies: HUVEC proliferation, CellTiter-Glo luminescence, 72 h; at 10 µM; stronger effect = lower value.
A short description of test [5]: H69AR cell proliferation blockers – human, duplicate replicates, primary screen (AID 580;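 active = viability at or under a set limit in both replicates, limit being median viability minus 3 SD, cut at about 48% in these data, passing the limit was not always enough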;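 also: 100% = mean luminescence of untreated wells and 0% = no signal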). The note with it: H69AR lung tumor cells viability, ATP luminescence, 72 h; at 10 µM; stronger effect = lower value.
A short description of test [6]: yeast transport mutant growth inhibition pilot in 384-well plates, post-Golgi transport modulator project (AID 636; in the data active = inhibition above about 31%). The note with it: absorbance 615 nm, about 18 h, stronger effect = higher value.
The nature of test [7]: growth suppression of yeast trafficking mutant, preliminary HTS, modulators of trafficking downstream of Golgi apparatus project, 1536-format plate, OD 615 nm (AID 637). The note with it: yeast transport mutant growth, absorbance 615 nm, 18 h; stronger effect = higher value.
Test [8] is described as follows: MRP1 drug-resistance reversers in H69AR cells – cell-based, doxorubicin co-treatment, pilot screen (AID 601;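 active = viability loss from added drug above about 55%, and viability with drug at most 40%, in both replicates, limit read from the data, passing the limit was not always enough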). The note with it: CellTiter-Glo, 72 h, at 10 µM; for differential viability (reversal): stronger effect = higher value.
A short description of test [9]: S. cerevisiae growth inhibition in permissive medium (OD615), pilot counter-assay for S. cerevisiae lifespan shortening project, permissive growth control (AID 705;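 active = growth inhibition above 25% in both replicates, a cutoff set 3 SD above the mean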). The note with it: OD615, 24 h, at 10 µM, stronger effect = higher value.
Test [10] can be described thus: S. cerevisiae growth inhibition in restrictive medium, OD615, pilot screen, restrictive growth control, yeast lifespan reduction project (AID 706;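 active = growth inhibition above a set limit, 3 SD over mean compound inhibition, in both replicates, cut at about 43% in these data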;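 also: modified DeaD lifespan yeast strain shifted to restrictive glucose medium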). The following applies: OD615, 48 h, at 10 µM, stronger effect = higher value.
Test [11] can be described thus: doxorubicin toxicity protection in MRP-1 cells – H69AR cells, CellTiter-Glo, duplicate, MRP-1 activator project, pilot screen (AID 807;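 active = viability increase at or above a cutoff of the median across tested compounds plus 3 SD, cut at about 8.5% in these data, passing the limit was not always enough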;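 also: compound pretreatment 18-22 h then 72 h combined with doxorubicin; 0% = doxorubicin alone and 100% = vehicle without doxorubicin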). The note with it: H69AR viability with doxorubicin, CellTiter-Glo luminescence; at 10 µM; stronger effect = higher value.
Test [12] is described as follows: viability of HCT116 without oncogenic beta-catenin – human colon tumor cells, pilot screen (AID 823;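 active = cell viability at or below a set limit in both duplicate runs, the limit being the all-compound median minus 4 SD, cut at about 23% in these data, passing the limit was not always enough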;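 also: 0% = wells killed by 20 µM Hyamine and 100% = untreated DMSO cell wells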). The following applies: HCT116 beta-catenin knockout viability, CellTiter-Glo, 60 h; at 10 µM; stronger effect = lower value.
A short description of test [13]: viability of PTEN-null HCT116 cells – cell-based, HCT116 clonal line, CellTiter-Glo, pilot screen (AID 824;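 active = viability at or below 27.92% in each of two runs, the all-compound median minus 4 SD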;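 also: 0% = 20 µM Hyamine control and 100% = vehicle cell control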). The following applies: HCT116 PTEN-deleted viability, 60 h, at 10 µM, stronger effect = lower value.
A short description of test [14]: RAM pathway blockade in budding yeast – dse1pr::URA3 reporter, 5-FOA selection, pilot screen (AID 869;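 active = inhibition over a set limit, the all-compound mean plus 3 SD, in both replicate runs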;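 also: 0% = DMSO wells with no growth and 100% = 10 µM 1-NA-PP1 with full growth; RAM network block rescues cells from 5-FOA so hits raise OD615 growth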). The following applies: S. cerevisiae dse1pr::URA3 5-FOA growth, OD615, 2 d; at 10 µM; stronger effect = higher value; strain carries analog-sensitive mutant Cbk1 kinase.
Setting [15] is: H69AR cells + 2 uM doxorubicin, measured here: viability with 2 uM doxorubicin, stronger effect = lower value.
The mark [16] stands for this setting: H69AR cells, compound alone cytotoxicity.

A word on the viability: it is a read-out of living cells in per cent, often relative to untreated cells. Usually inhibition stands for the change of the read-out against control, counted positive when it falls.

As for `C=CCSc1nnc2n(-c3ccccc3OC)c(=O)c3c4c(sc3n12)CCC4`, the viability in test [1] is 83.5%; in test [3], 83.5% (inactive); in test [4] it was 79.9% (inactive); in test [5], 89.1% (inactive). The Her2 level in [2] was 100% (inactive). Further, the values for the inhibition in [6] and in test [7] were -0.67% (inactive) and -0.95% (inactive), respectively.
Consider `Cn1cccc1Cc1nnc(SCC(=O)N2CCOCC2)n1-c1ccc(F)cc1`, for which the viability in [1] is 88.5%; in [3] it was 88.5% (inactive); in [4], 106% (inactive); in test [5], 99.7% (inactive); in test [8] (setting [15]), 88.3%; in test [8] (setting [16]) it was 99.7%. In addition, the viability in test [12] was 102% (inactive); in [13] it was 94.3% (inactive). In addition, the Her2 level in [2] was 104% (inactive). For the same compound, in test [8] (H69AR cells + 2 uM doxorubicin), the differential viability (reversal) was 11.4% (inactive). For the same compound, the inhibition was -6.93% (inactive) in test [6], 0.33% (inactive) in test [7] and -0.47% (inactive) in test [14]. In addition, the values for the growth inhibition in [9] and in test [10] were 5.02% (inactive) and 19.7% (inactive), respectively. In addition, in test [11], the viability increase was -1.33% (inactive).
In the case of `Cn1c(=O)n(Cc2ccccc2)c(=O)c2c1nc(NCC1CCCO1)n2Cc1ccccc1` (stereo not drawn), the viability in [1] was 81.5%; in test [3], 81.5% (inactive); in test [4], 74.4% (inactive); in test [5], 73.3% (inactive). The Her2 level in test [2] was 103% (inactive). The inhibition in [6] was 0.79% (inactive); in [7] it was -0.18% (inactive).
Consider `Cc1ccc(-n2ncc3c(N4CCN(c5ccccc5)CC4)ncnc32)c(C)c1`, for which the viability in [1] is 93%; in test [3], 93% (inactive); in test [4], 57.9% (inactive); in test [5], 80.3% (inactive). The Her2 level in test [2] was 79% (inactive). Also, the inhibition is -2.93% (inactive) in test [6] and 1.94% (inactive) in test [7].
For the compound `CC12COC3(C(=O)Nc4ccc(Cl)cn4)CC1CCC32C` (stereo not drawn), the viability in test [1] is 72%; in test [3] it was 72% (inactive); in test [4], 82.9% (inactive); in test [5], 94.6% (inactive); in test [8] (setting [15]), 85.1%; in test [8] (setting [16]), 94.6%. For the same compound, the values for the viability in test [12] and in test [13] were 85.3% (inactive) and 85.7% (inactive), respectively. Moreover, the Her2 level in test [2] is 112% (inactive). The differential viability (reversal) in [8] (H69AR cells + 2 uM doxorubicin) is 9.46% (inactive). Also, the inhibition in test [6] was 0% (inactive); in test [7] it was -10% (inactive); in test [14] it was 0.735% (inactive). Besides, the growth inhibition in test [9] was -15.9% (inactive); in [10] it was -9.37% (inactive). Also, the viability increase in [11] was -0.46% (inactive).
With `Cc1onc(-c2ccccc2Cl)c1C(=O)NCCn1c(C)cc2ccccc21`, the viability is 79% in test [1]; 79% (inactive) in test [3]; 78.3% (inactive) in test [4]; 83.3% (inactive) in test [5]; 89.6% in test [8] (setting [15]); 83.3% in [8] (setting [16]). The viability was 78.8% (inactive) in test [12] and 85.7% (inactive) in [13]. In addition, in test [2], the Her2 level was 80.5% (inactive). For the same compound, in [8] (H69AR cells + 2 uM doxorubicin), the differential viability (reversal) was -6.36% (inactive). Moreover, the figures for the inhibition in test [6], in [7] and in test [14] were -3.2% (inactive), 1.17% (inactive) and 1.56% (inactive), respectively. Besides, the growth inhibition in test [9] is -8.05% (inactive); in test [10] it was 0.31% (inactive). In addition, the viability increase in test [11] was -2.02% (inactive).
As for `CCN(c1ccc2c(c1)OCO2)S(=O)(=O)c1cc(Br)cc2c1N(C(=O)C1CC1)CC2`, the viability was 131% in test [1]; 131% (inactive) in test [3]; 89.6% (inactive) in test [4]; 73.9% (inactive) in test [5]; 62% in test [8] (setting [15]); 73.9% in [8] (setting [16]). The viability was 72.4% (inactive) in test [12] and 72% (inactive) in [13]. In addition, the Her2 level in test [2] is 92.5% (inactive). Moreover, the differential viability (reversal) in [8] (H69AR cells + 2 uM doxorubicin) was 11.9% (inactive). Also, the inhibition in test [6] was -10% (inactive); in [7] it was 3.17% (inactive); in test [14] it was 3.91% (inactive). The results for the growth inhibition in test [9] and in test [10] were -12.3% (inactive) and -14.7% (inactive), respectively. Moreover, in test [11], the viability increase is -3.72% (inactive).
Regarding `CC(C)COC(=O)C1C2C=CC3(CN(C(C)c4ccc(Br)cc4)C(=O)C13)O2` (stereo not drawn), the viability is 114% in [1]; 114% (inactive) in test [3]; 101% (inactive) in test [4]; 94.9% (inactive) in test [5]; 83.6% in [8] (setting [15]); 94.9% in test [8] (setting [16]). Moreover, the viability was 98.3% (inactive) in test [12] and 95.8% (inactive) in [13]. Besides, the Her2 level in test [2] is 100% (inactive). Besides, in test [8] (H69AR cells + 2 uM doxorubicin), the differential viability (reversal) is 11.3% (inactive). The inhibition was -6.53% (inactive) in test [6], -5.74% (inactive) in [7] and 0.915% (inactive) in test [14]. In addition, the growth inhibition is -9.09% (inactive) in [9] and 5.3% (inactive) in [10]. The viability increase in test [11] is -2.82% (inactive).
As to `Cc1[nH]c2ccccc2c1Cc1nnc(SCC(=O)NCc2ccco2)o1`, the viability in test [1] is 93%; in [3], 93% (inactive); in test [4], 97.5% (inactive); in test [5], 93.7% (inactive); in test [8] (setting [15]), 85.7%; in test [8] (setting [16]), 93.7%. In addition, the viability is 103% (inactive) in test [12] and 95.5% (inactive) in test [13]. In addition, the Her2 level in test [2] was 93% (inactive). Also, the differential viability (reversal) in test [8] (H69AR cells + 2 uM doxorubicin) is 8% (inactive). Also, the inhibition is 1.6% (inactive) in [6], -2.17% (inactive) in test [7] and 2.85% (inactive) in test [14]. Moreover, the growth inhibition was -12.4% (inactive) in test [9] and 12.7% (inactive) in test [10]. For the same compound, the viability increase in [11] was -3.96% (inactive).
As for `N#Cc1c(NC(=O)COC(=O)C2CC3C=CC2C3)oc(-c2ccccc2)c1-c1ccccc1` (stereo not drawn), the viability is 106% in test [1]; 106% (inactive) in test [3]; 78.1% (inactive) in [4]; 44.6% (active) in test [5]; 68.1% in test [8] (setting [15]); 44.6% in test [8] (setting [16]). In addition, in test [12], the viability is 92.3% (inactive). In addition, the Her2 level in test [2] is 80% (inactive). Moreover, the differential viability (reversal) in test [8] (H69AR cells + 2 uM doxorubicin) is -23.4% (inactive). Also, the inhibition in [6] was -0.26% (inactive); in [7] it was -0.36% (inactive); in test [14] it was 3.41% (inactive). Further, the growth inhibition in test [9] is -17.5% (inactive); in [10], -14.6% (inactive). Further, in [11], the viability increase is -5.47% (inactive).
In the case of `CCn1c(SCC(=O)Nc2ccc3c(c2)OCO3)nc2c(c1=O)SC(C)C2` (stereo not drawn), the viability is 92.5% in [1]; 92.5% (inactive) in [3]; 81% (inactive) in test [4]; 84.7% (inactive) in [5]; 83.2% in test [8] (setting [15]); 84.7% in test [8] (setting [16]). In addition, the viability is 99.9% (inactive) in [12] and 96.8% (inactive) in [13]. In addition, the Her2 level in [2] was 102% (inactive). Besides, the differential viability (reversal) in test [8] (H69AR cells + 2 uM doxorubicin) was 1.51% (inactive). The inhibition was -4.67% (inactive) in test [6], -2% (inactive) in test [7] and 1.63% (inactive) in [14]. Besides, the growth inhibition in test [9] is -7.09% (inactive); in [10], -23.1% (inactive). In addition, the viability increase in test [11] was -2.42% (inactive).
